Screening data (PubChem)
Rows were chosen to be rich in hits. Some 6.3% of all compounds tested hit in one or more screens of this group.
Spn MK inh – S. pneumoniae mevalonate kinase inhibition; 65,000 tested, 0.48% active; AID 555; purified MK, PK/LDH-coupled NADH absorbance 340 nm; inhibition, % at 10 µM;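 active = ranked among the strongest by inhibition in the single 10 µM screen, a fixed top-ranked set picked for dose follow-up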
NADH enzymes – inhibition of NAD/NADH coupling enzymes, library profiling | IC50, µM (series often up to 10 µM), without a hit: top-dose inhibition | 65,000 tested, 0.02% active | coupled PK/LDH NADH assays, four targets;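 active = single-dose screening hits from any of four coupled enzyme assays that gave an IC50 when retested across doses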;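 also: the DPM-DC format reads NADH fluorescence rather than 340 nm absorbance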
Fluor 339 460 – intrinsic fluorescence of library compounds, ex339/em460 – biochemical, MLSMR library, data from DPM-DC assay, artefact control, profiling panel. compound autofluorescence, ex339/em460 nm, NADH buffer; stronger effect = higher value; 1 = no-compound wells, NADH background. fluorescence fold increase at 10 µM. 65,000 tested, 5.5% active;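 active = at 10 µM, mean starting fluorescence two-fold or more over control wells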;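 also: signal is the first read of a kinetic run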
Spn PMK inh – blocks S. pneumoniae phosphomevalonate kinase. purified PMK, PK/LDH-coupled NADH absorbance 340 nm. inhibition, % at 10 µM. 65,000 tested, 0.49% active. AID 539;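 active = top-ranked compounds by inhibition in the single 10 µM screen, taking a fixed number of the strongest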;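 also: 0% = full reaction with DMSO carrier and 100% = background rate without enzyme reaction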
Abs 340nm – absorbance at 340 nm; compound absorbance at 340 nm, fold over control; fold change at 10 µM; 65,000 tested, under 10 active; AID 708;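 active = at 10 µM dose, initial 340 nm absorbance at least 2 fold that of control wells; inactive = change under 2 fold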;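 also: initial absorbance extrapolated from kinetic A340 decline of NADH oxidation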
Spn DPM-DC inh – inhibitors of Streptococcus pneumoniae diphosphomevalonate decarboxylase; purified DPM-DC, PK/LDH coupled NADH fluorescence; calls only at 10 µM; 65,000 tested, 0.49% active; AID 556;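 active = the 320 compounds with the highest percent inhibition in the single-dose primary screen, excluding strongly autofluorescent ones, cut at about 32% in these data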;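 also: kinetic rate of NADH fluorescence loss reporting ADP formed by the decarboxylase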
An asterisk follows results filed as active; i = inactive; nt = no result given; + = active, no number.

SMILES	Spn MK inh	NADH enzymes	Fluor 339 460	Spn PMK inh	Abs 340nm	Spn DPM-DC inh
Cc1ccc(C(=O)Nc2sc3c(c2C(=O)O)CCCCC3)o1	0	7%	1.1	14	1.2	i
CSc1ccc(C2Nc3ccccc3-c3cc(C)nn32)cc1 (stereo not drawn)	8	6%	2*	7	0.98	i
COc1ccc(OC)c(S(=O)(=O)N2CCCc3ccccc32)c1	0	0%	1.1	0	1	i
CC(C)CCNC(=O)Cn1cc2c(n1)CCCCC2	11	11%	1	21	1	i
CSc1ccc(-c2c(C#N)c(N)nc3c2CCCC3)cc1	7	9%	3.7*	10	1.1	nt
CC(C)(C)n1nnnc1C(c1cc2cc3c(cc2[nH]c1=O)OCCO3)N1CCSCC1 (stereo not drawn)	0	0%	3.3*	0	1.1	nt
COc1ccc(CN2C(=O)c3ccccc3C2C(=O)NC2CCCC2)c(OC)c1 (stereo not drawn)	1	3%	1	25*	0.96	i
CCN(CC)CCNC(=O)CCCCn1c(=S)[nH]c2c([nH]c3ccc(OC)cc32)c1=O	42*	14%	1.6	1	1.1	i
COCc1cc(C)nc(Nc2ccc(C)c(C)c2)c1C#N	0	2%	1.5	0	1.1	i
N#Cc1c(N)n(CCCN2CCOCC2)c2nc3ccccc3nc12	4	5%	3.9*	6	1	nt
CNc1oc(-c2ccccc2Cl)nc1C#N	0	9%	1.5	9	1.1	i
O=C(NCC1CCCO1)c1cc(-c2ccco2)nc2ccccc12 (stereo not drawn)	8	9%	5*	9	1.2	nt
CCOC(=O)c1sc(=NC(=O)c2ccc(S(=O)(=O)N3CC(C)OC(C)C3)cc2)n(C)c1C (stereo not drawn)	11	9%	3.9*	17	1	i
CCc1cc(C(=O)OC)c(NC(=O)c2cc(Br)cs2)s1	0	0%	2.2*	0	1.1	i
COc1cc(NC(=O)c2ccco2)c(OC)cc1NC(=O)c1cc(OC)c(OC)c(OC)c1	5	5%	1.1	3	1.1	i
Cn1c(C(=O)N2CCN(C(=O)c3ccco3)CC2)cc2c(=O)n3ccccc3nc21	2	3%	3.4*	3	1	nt
COC(=O)C(CC(C)C)Oc1ccc2c(C)cc(=O)oc2c1 (stereo not drawn)	3	7%	1.7	0	1.1	i
Cn1c(=O)c2c(nc(SCC(=O)Nc3ccc(N4CCOCC4)c(Cl)c3)n2C)n(C)c1=O	3	1%	1.1	0	1.1	i
CCOC(=O)c1sc2nc(N3CCOCC3)c3c(c2c1N)CCCC3	6	7%	3.7*	7	1.1	nt
O=C(C1CCCN(S(=O)(=O)c2ccc(F)cc2)C1)N(Cc1cccs1)C1CC1 (stereo not drawn)	5	5%	1	0	1	i
CC(=O)C(Sc1nc(-c2ccc(F)cc2)nc2c1c(=O)n(C)c(=O)n2C)C(C)=O	6	2%	1	0	1.1	i
COc1ccc(NC(=O)C2CC(=O)OC2(C)C)cc1 (stereo not drawn)	1	1%	2.2*	0	1	nt
Cc1nnc(SCC(=O)NCc2ccc3c(c2)OCO3)[nH]c1=O	7	6%	1	12	0.98	i
O=C(Nc1cccc(NC(=O)c2ccc(Br)o2)n1)c1ccc(Br)o1	0	10%	1.4	20	1.1	i
Cc1csc2ncc(C(=O)Nc3cccc(C(F)(F)F)c3)c(=O)n12	3	10%	1.4	5	1.1	i
SMILES	Spn MK inh	NADH enzymes	Fluor 339 460	Spn PMK inh	Abs 340nm	Spn DPM-DC inh
O=c1c2ccccc2sn1-c1ccc(S(=O)(=O)N2CCCC2)cc1	100*	72%	1.2	15	1.1	+
N#C/C(=C(/O)COC(=O)Cc1c[nH]c2ccccc12)c1nc2ccccc2[nH]1	0	5%	1.1	12	1.1	i
Cc1ccc(/C=C/C2=Cc3c(sc(NC(=O)CSc4n[nH]c(N)n4)c3C#N)C(C)(C)C2)o1	10	9%	1.3	12	1.1	i
COc1ccccc1C1C=C(c2ccc(Cl)cc2)Nc2nc(NS(C)(=O)=O)nn21 (stereo not drawn)	5	7%	4*	9	1.1	nt
CCNc1nnc(-c2ccc(C)cc2)o1	8	5%	1.2	6	0.96	i
COc1cccc(-c2cc(C(=O)Nc3ccccc3SC)no2)c1	4	5%	1.4	10	1	i
COC(=O)C1=C(N)Oc2cc(C)n(CC3CCCO3)c(=O)c2C1c1ccc(Cl)cc1 (stereo not drawn)	4	7%	1.1	18	1	i
COc1ccc(-c2c(C)nn3c(N4CCN(Cc5ccccc5)CC4)cc(C)nc23)cc1OC	4	5%	1.1	6	1.1	i
CCOC(=O)c1c(C)nc2c(C#N)cnn2c1C	11	13%	2.4*	2	1	i
Cc1ccc(C)c(NC(=O)C2CC(O)CN2C(=O)OC(C)(C)C)c1 (stereo not drawn)	2	7%	1	18	0.99	i
Cc1c(C#N)c(SCC(N)=O)nc2c1CCCC2	0	2%	1.1	7	1	i
CC1=C(C(=O)Nc2ccccc2C)C(c2ccc(C)o2)N2C(=O)CSC2=N1 (stereo not drawn)	13	2%	1.1	5	1	i
Cc1nc2ccc(N)cc2c(=O)n1Cc1ccc(Cl)cc1	11	14%	3.7*	17	1.1	nt
CCCN1C(=O)c2ccccc2NC1c1ccc(OC)cc1OC (stereo not drawn)	3	12%	5.1*	20	1.1	nt
COc1ccc(-c2cc3nc4n(c(=O)c3s2)CCOC4)cc1	0	2%	2.4*	4	1.1	nt
Cc1ccc(-c2cc(C(F)(F)F)c(C#N)c(SCCC#N)n2)o1	8	5%	3.7*	2	1.1	nt
COc1ccc(-c2cc(C(F)(F)F)nc(SCC(=O)Nc3cc(C)on3)n2)cc1	10	7%	3*	10	1.1	i
O=S(=O)(c1ccccc1)c1nc(-c2ccco2)oc1N1CCOCC1	9	4%	1.1	3	1	i
CCC1CCCN1Cn1cnc2c([nH]c3ccc(OC)cc32)c1=O (stereo not drawn)	12	2%	3*	3	1	nt
O=C(c1ccco1)N1CCN(C(c2cccs2)c2nnnn2C2CCCCC2)CC1 (stereo not drawn)	11	10%	1.1	18	1	i
COc1ccccc1S(=O)(=O)Cc1ccc(C(=O)NCCN2CCCCCC2)o1	1	4%	1	11	0.99	i
CCOC(=O)c1c(NC(=O)c2cccs2)sc(C(=O)N2CCOCC2)c1C	0	10%	1.4	19	1.1	i
CCN1CC=C2C(C#N)=C(N)C(C#N)(C#N)C(c3cc(Cl)ccc3Cl)C2C1 (stereo not drawn)	3	12%	2.9*	12	1	i
COc1ccc2c(c1)c1ncnc(N3CCN(Cc4ccc5c(c4)OCO5)CC3)c1n2C	5	6%	3.2*	7	1	i
